# About 55 (4%) of roughly 1,300 compounds were called active.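 The calls were made as follows: active = fitted EC50 between 10 nM and 100 µM, Hill slope size 0.5 to 2, real signal loss, low interference; inactive = the rest.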 The list is a sample of the results. Potency and affinity values are given separately.
# Target: Ras-related C3 botulinum toxin substrate 1, Mus musculus (UniProt P63001)
# Test: activated Rac1 mutant nucleotide-binding inhibitors – biochemical, multiplex, GST-Rac1 beads, Bodipy-FL-GTP, flow cytometry, dose response (AID 1339)
row,SMILES,outcome
1,COC(=O)c1cccc(NC(=O)c2nn(C)c(=O)c3ccccc23)c1,inactive
2,Cc1ccc(C)c(N(CC(N)=O)S(C)(=O)=O)c1,inactive
3,Cc1nc2ccc(NC(=O)COc3ccccc3)cc2s1,inactive
4,CCOC(=O)Cn1c(=O)c2c(nc(N3CCCCC3)n2C)n(C)c1=O,inactive
5,Cc1cccc(CNc2nc(C)ccc2C(=O)O)c1,inactive
6,CCc1ccccc1NCc1sc(C(=O)O)cc1C,inactive
7,O=C(O)c1ccc(CNCc2ccc(F)cc2)s1,inactive
8,Cc1cc(C(F)F)n2nc(C(=O)Nc3ccc(S(=O)(=O)N4CCCCCC4)cc3)nc2n1,inactive
9,CCC(=O)c1ccc(OCC(=O)O)c(OC)c1,inactive
10,O=C(CNC(=O)c1ccco1)OCN1C(=O)c2ccccc2C1=O,inactive
11,COc1ccc(CCNC(=O)C2CCCN2C(=O)NC2CCCCC2)cc1OC (stereo not given),inactive
12,CC(C)(C)NC(=O)CSc1nccn1Cc1ccccc1,inactive
13,CCCCNC(=O)c1cc([N+](=O)[O-])[nH]n1,inactive
14,Nc1nc(CN2CCN(c3ccccc3F)CC2)nc(N2CCCc3ccccc32)n1,inactive
15,CCn1c2ccccc2c2nc3cc(C(=O)O)ccc3nc21,inactive
16,COc1cccc(OCc2c(C)cccc2C)c1C(=O)O,inactive
17,COc1cccc(NC(=O)NCCCN2CCN(c3ccc(F)cc3)CC2)c1,inactive
18,Cc1nn(-c2ccc(F)cc2)c(Cl)c1/C=C(\CCC(=O)O)c1nc2ccccc2s1,inactive
19,Cn1c(=O)cc(N2CCOCC2)[nH]c1=O,inactive
20,Cc1cc2nc3c(=O)n(C4CCCCC4)c(=O)[nH]c3nc2cc1N,inactive
21,CNC(=O)C(C)NS(=O)(=O)c1ccc(F)cc1 (stereo not given),inactive
22,NC(=O)COC(=O)c1cccc2c1-c1ccccc1C2=O,inactive
23,O=C(O)c1cc([N+](=O)[O-])ccc1NCc1ccccc1Cl,inactive
24,COc1cc(-c2cc(=O)c3c(O)cc(O)cc3o2)ccc1O,inactive
25,O=C(Cc1ccc(Nc2nc(=S)[nH]c3ccccc23)cc1)NC1CCCCC1,inactive
26,Cc1cc(C(F)(F)F)c(C#N)c(SCC(=O)Nc2nc3ccccc3s2)n1,inactive
27,O=C(CSc1n[nH]c(=O)[nH]c1=O)N/N=C/c1ccccc1,inactive

row,SMILES,outcome
1,O=C1CN=C(c2ccccc2)c2cc(Br)ccc2N1Cc1cc(=O)n2ccccc2n1,inactive
2,CC(C)[C@H](NC(=O)c1ccccc1)C(=O)OCC(=O)NCCc1ccc(F)cc1,inactive
3,O=C(NCc1cccs1)c1cccn2c(=O)c3sccc3nc12,inactive
4,Cc1cc(C)cc(C(=O)N(NC(=O)Nc2ccc(Cl)cc2)C(C)(C)C)c1,inactive
5,Cn1c(NC(=S)Nc2ccccc2)nc2ccccc21,inactive
6,O=C(Nc1cccc(-c2ccc3nncn3n2)c1)c1ccco1,inactive
7,CC(C)CCNC(=O)Cc1ccc(Nc2nc(=S)[nH]c3ccccc23)cc1,inactive
8,CCOc1c2ccc(C(=O)N[C@H](C)C3CCCCC3)cc2nn1CCOC,inactive
9,CS(=O)(=O)N1N=C(c2ccccc2)CC1c1ccc2c(c1)OCO2 (stereo not given),inactive
10,Cc1ccc(-c2cn3cccc(C)c3n2)cc1,inactive
11,CN1CCN(c2ccccc2NC(=O)c2ccc(-c3cccc([N+](=O)[O-])c3)o2)CC1,inactive
12,O=C(O)C1CCCN1C(=O)OCc1ccccc1 (stereo not given),inactive
13,COc1ccc([N+](=O)[O-])cc1NC(=S)NC(NC(=O)Cc1ccc(OC)c(OC)c1)C(Cl)(Cl)Cl (stereo not given),inactive
14,Cc1ccc(-c2ccc(/C=C(\C#N)C(=O)Nc3cc(C)nn3-c3ccccc3)o2)cc1,inactive
15,Cc1cccc2cc(CN(Cc3cccs3)C(c3nnnn3C3CCCC3)C(C)C)c(=O)[nH]c12 (stereo not given),inactive
16,Cc1cccc(OCCSc2nc3ccccc3n2CC(=O)O)c1C,inactive
17,CC(C)(C)c1ccc(OCCSc2nc3ccccc3n2CC(=O)O)cc1,inactive
18,COc1ccc(OC)c(/C=N/NC(=O)c2ccc(Cn3cc([N+](=O)[O-])cn3)o2)c1,inactive
19,O=C(Nc1nc(-c2ccc(S(=O)(=O)N3CCCC3)cc2)cs1)c1cccs1,inactive
20,Nc1cccc(S(=O)(=O)c2cccc(N)c2)c1,inactive
21,Cc1ccc(/C=C(\CCC(=O)O)c2nc3ccccc3s2)cc1[N+](=O)[O-],inactive
22,Cc1c(NC(=O)CCN2C(=O)c3ccccc3C2=O)c(=O)n(-c2ccccc2)n1C,inactive
23,C=C(C)COc1ccc(-c2n[nH]c(C)c2-c2ccc(Br)cc2)c(O)c1,inactive
24,CCc1ccc(OCc2ccc(C(=O)O)o2)cc1,inactive
25,COc1ccc(N/C=C/c2nc(SC)nnc2C)cc1,inactive
26,CCC(OC(=O)c1cc2sccc2n1C)C(=O)NCc1ccco1 (stereo not given),inactive
27,Br.COc1cc(NS(=O)(=O)c2ccc(Nc3nc(-c4ccccc4)cs3)cc2)nc(OC)n1,inactive

row,SMILES,outcome
1,COc1ccc(-c2nn3c(-c4ccccn4)nnc3s2)cc1OC,inactive
2,COc1ccccc1-n1cc([C@@H]2C[C@H]3CN(c4ccccc4)C(=O)[C@]34CCCN24)cn1,inactive
3,CC(=O)OC(C(=O)NC1CCCCC1)c1ccc(Cl)cc1 (stereo not given),inactive
4,CC(C)C(=O)N1CCN(c2ccccc2NC(=O)c2cccc(Cl)c2)CC1,inactive
5,COc1ccc(-c2nnc(S/C(=C/c3ccc(Cl)cc3)C(=O)O)o2)cc1,inactive
6,Cc1nc2ncccn2c1-c1csc(Nc2ccccc2)n1,inactive
7,Cc1cccc(CNc2ncccc2C(=O)O)c1,inactive
8,COC(=O)c1ccc(COc2ccccc2/C=N/Nc2cccc(C(=O)O)c2)cc1,inactive
9,C=CCc1ccc(OCc2ccc(C(=O)O)o2)c(OC)c1,inactive
10,Cc1ccc(-n2c(SCc3cc(=O)n4ccsc4n3)nnc2-c2cccnc2)c(C)c1,inactive
11,COc1cccc(OCc2ccccc2Br)c1C(=O)O,inactive
12,CCc1nnc(NC(=O)CSc2nnc(CNc3ccc(F)cc3)n2C2CCCCC2)s1,inactive
13,CN(C)CCN(C(=O)c1ccc(N2C(=O)CCC2=O)cc1)c1nc2cc3c(cc2s1)OCO3.Cl,inactive
14,Cc1cc(C)n2nc(C(=O)Nc3ccc(S(=O)(=O)N4CCCC4)cc3)nc2n1,inactive
15,COc1ccc(/C=N/n2c(N)c(S(=O)(=O)c3cccs3)c3nc4ccccc4nc32)cc1OC,inactive
16,O=C(Oc1cccc(O)c1)C1CCCCC1,inactive
17,COc1cc(NC(=O)c2cccs2)c(OC)cc1NC(=O)CCC(=O)Nc1cccc2ncccc12.Cl,inactive
18,CC1(C)Cc2c(sc(NC(=O)c3ccc(Br)o3)c2C#N)CO1,inactive
19,C=CCNc1nc(=S)[nH]c2cc(OC)c(OC)cc12,inactive
20,Cc1nc(NC(=O)/C=C/c2ccc(Cl)cc2Cl)sc1C(=O)N(C)C,inactive
21,O=C(COC(=O)/C=C/c1cccs1)Nc1ccc2ccccc2c1,inactive
22,O=C(C1CCCO1)N1CCN(C(=S)Nc2ccccc2C(F)(F)F)CC1 (stereo not given),inactive
23,COc1ccc(CC(=O)Nc2ccc(C(=O)Nc3nccs3)cc2)cc1OC,inactive
24,CS(=O)(=O)c1ccc(C(=O)OCc2nnc(-c3ccccc3)o2)cc1[N+](=O)[O-],inactive
25,N#CC(c1ccc(Cl)nn1)c1ccc(Cl)cc1Cl (stereo not given),inactive
26,Cc1cc(C)c2sc(N(CCN(C)C)C(=O)c3cc(Cl)sc3Cl)nc2c1.Cl,inactive
